# From PubChem
# HCV inhibitor – blocks hepatitis C virus; Huh7.5.1 HCVcc-Cre infection, luciferase reporter, 44 h; Potency, µM (titrated, usually from 41.8 µM), for inactives: at the top dose activity change, negative = inhibition, most hits filed as inhibitors; 340,000 tested, 3.4% active; AID 651820; further: potency means the concentration at half of the fitted maximal effect
#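 Cells (1,000/well) were plated 4 h before compound, then infected with HCVcc-Cre virus (~0.5 moi). After 44 h further culture, infection was read as luciferase luminescence following a 15 min substrate incubation at room temperature.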
# VACV Venus inh – inhibitors of vaccinia virus (Venus reporter) | 330,000 tested, 0.46% active | Potency, µM (top dose mostly 36.5 µM), for the others: top-dose activity change, negative = inhibition, actives largely listed as inhibitors | AID 720580 | Vaccinia virus Venus reporter expression, fluorescence; calls by dose curve; tested in A549 cells; further: potency means the concentration at half of the fitted maximal effect; nearly all actives have a fitted effect of over 30% in size
# Sm TGR block – inhibitors of Schistosoma mansoni thioredoxin glutathione reductase | purified TGR, DTNB reduction, TNB absorbance 405 nm | 360,000 tested, 3% active | Q962Y6 | Potency, µM (top dose mostly 114 µM), for the others: top-dose activity change, negative = inhibition, most hits filed as inhibitors | AID 485364; further: potency means the concentration at half of the fitted maximal effect; nearly all actives have a fitted effect of over 60% in size
#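 TGR 20 nM + NADPH 100 uM (dispensed conc.), cpd preinc 15 min RT; start with NADPH (500 uM addition) then DTNB (15 mM addition). Kinetic TNB absorbance, 405 nm filter. Four-parameter Hill fit across titration.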
# VACV mCherry inh – inhibitors of vaccinia virus infection (mCherry reporter signal); Vaccinia virus mCherry reporter infection, fluorescence; 310,000 tested, 0.63% active; Potency, µM (top dose mostly 36.5 µM), inactives show top-dose activity change, negative = inhibition, usual class: inhibitors; calls by dose curve; tested in A549 cells; further: potency means the concentration at half of the fitted maximal effect; nearly all actives have a fitted effect of over 35% in size
# HCMV inh – inhibitors of human cytomegalovirus; HFF cells, HCMV-luciferase reporter, 72 h; stronger effect = lower value; activity change, negative = inhibition, % at 57.5 µM; 410,000 tested, 4.5% active; in the data active means activity change below about -60%; inconclusive means no clear call, values can overlap the other calls; inactive means above about -39%
#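 Screen run at 2 compound doses on HFFs infected with reporter HCMV, MOI 1 PFU/cell. Luciferase activity from cell lysates at 72 h post infection gave inhibition relative to buffer-only and Salinomycin wells.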
# FMDV antiviral – blocks foot and mouth disease virus; FMDV antiviral cell-based qHTS; Potency, µM (doses to about 57.9 µM), inactives show at the top dose activity change, negative = inhibition, hits mostly inhibitors; 410,000 tested, 1.2% active; AID 1159524; calls by dose curve; tested in HEK293T cells; further: read-out not given here; potency means the concentration at half of the fitted maximal effect; nearly all actives have a fitted effect of over 45% in size
# Active calls of the source: *; i = inactive; ? = inconclusive; . = not tested or not shown; [ ] = remark or other dose. In the library only some 9.3% were active in any assay of this set; here they are far more common. Unless noted, the call rests on the fitted dose curve; in most records, active means well fitted curve in the direction sought with a large enough effect; inconclusive means small, poorly fitted or top-dose-only effect, or another doubt; inactive means no such curve, though single readings can be large; an effect the other way counts as inactive or inconclusive. On the % scale 0 is the no-effect control and ±100 the full control effect.
SMILES,HCV inhibitor,VACV Venus inh,Sm TGR block,VACV mCherry inh,HCMV inh,FMDV antiviral
Cc1ccc(S(=O)(=O)N2CCN(Cc3ccccc3)CC2)c(C)c1N(C)S(=O)(=O)c1ccccc1,?,-18.6%,9.9%,-25.1%,-80.7*,-28.0%
N#C/C(=C\c1cccnc1)C(=O)Nc1ccc(C(=O)O)cc1,11.8%,3.8%,11.2%,i,26.7,32.6%
CCCC(=O)Nc1cccc(NC(=O)c2ccccc2Br)c1,?,.,4.2%,.,28.4,-10.6%
c1ccc(OCCn2c(-c3ccco3)nc3ccccc32)cc1,-17.2%,-3.5%,8.91µM*,-5.1%,-1.2,.
COc1ccccc1CNc1ncnc2onc(-c3ccc(F)cc3)c12,.,-10.3%,2.9%,-18.9%,-21.4,-19.4%
CN(C)CCCN(Cc1ccccc1)C(=S)Nc1ccc(SC(F)F)cc1,?,.,5.7%,.,?,-3.9%
CN(C)CCCNC(=S)N1CCC(C(=O)c2ccc(Cl)cc2)CC1,.,-9.4%,.,-0.3%,-34.0,?
Nc1nc(C2CCOCC2)cs1,7.1%,.,-4.2%,.,34.5,-4.5%
c1ccc(Cn2cc(CN3CCCCO3)c(-c3ccc4c(c3)OCO4)n2)cc1,-24.6%,.,13.2%,.,2.3,-2.4%
O=c1c2ccccc2oc2c1ccc1ccccc12,?,?,.,?,.,44.9%
Cc1cc(N2CCN(C(=O)c3ccco3)CC2)nc(-c2ccccc2)n1,?,-20.0%,44.7µM*,-24.1%,16.9,-3.3%
CN(C)S(=O)(=O)c1ccc(N2CCCC2)c(C(=O)NCC2COc3ccccc3O2)c1 (stereo not given),-17.1%,-10.8%,2.3%,i,-26.8,-1.1%
COc1ccc(-c2noc(CCC(=O)NCCc3ccccc3)n2)cc1,-21.6%,-20.7%,6.4%,i,17.3,4.3%
CN(C(=O)c1ccco1)c1nc(-c2ccc(F)cc2)cs1,-21.7%,-1.2%,-5.1%,-13.0%,12.3,58.2%
CCC[n+]1c2ccccc2cc2ccccc21,?,-6.1%,?,?,-70.0*,?
CCN(CC)CCN(C(=O)CCS(=O)(=O)c1ccccc1)c1nc2c(C)cc(C)cc2s1,?,?,?,14.1µM*,?,-4.0%
C/C(=N\NC(=S)NC1CCCCC1)c1ccc(C#N)cc1,8.1%,-13.2%,0.6%,-14.8%,-23.2,-2.8%
COc1ccc(OC)c(-n2c(CNC3CCN(Cc4ccccc4)CC3)nc3ccccc3c2=O)c1,-0.9%,.,-12.4%,.,-106.4*,0.8%
CSc1ccc(CCNC(=O)C(C)n2nc(C)c3c(C)n(-c4ccccc4)nc3c2=O)cc1 (stereo not given),.,-12.6%,1.0%,-23.8%,-33.1,?
CCOc1ccc(CNC(=O)c2ccc(Sc3ccc(C)cc3)c(NC(C)=O)c2)cc1OC,?,-22.3%,6.5%,i,-24.7,?
Cc1ccc(C(=O)OCC(=O)N2CCC(Cc3ccccc3)CC2)cc1N,-3.3%,2.5%,2.3%,-13.6%,28.1,-5.9%
COc1cc(NC(=O)c2ccc(Cl)cc2Cl)ccc1-c1cc2ccccc2oc1=O,-5.5%,-19.4%,-1.0%,-9.6%,-91.1*,2.8%
COc1ccc(NC(=O)C2C3C=CC(O3)C2C(=O)NCc2cccnc2)cc1 (stereo not given),14.8%,.,-33.7%,.,13.7,-16.1%
CCCCC(=O)NC(c1ccc(Cl)cc1)c1ccc2cccnc2c1O (stereo not given),?,?,.,6.31µM*,-97.9*,-2.8%
Cc1ncc(CO)c(/C=N/NC(=O)c2cc3c(s2)CCCC3)c1O,7.94µM*,.,-1.2%,.,-65.9*,-6.2%
CCN(CC)CCN1C(=O)C(O)=C(C(C)=O)C1c1ccccc1[N+](=O)[O-] (stereo not given),6.9%,3.1%,44.7µM*,-16.8%,47.3,11.4%
O=[N+]([O-])c1ccc(N=Nc2c(O)[nH]c3ccc(F)cc23)cc1,-20.9%,-6.6%,2.0%,-11.0%,-29.3,-1.3%
